Source: PubChem BioAssay AID624348 (National Center for Advancing Translational Sciences (NCATS), 2012)
Activity calls are given as the source filed them.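 Rule for the calls: active = concentration cutting cell viability by half at or below 20 µM after three days; inconclusive = half-viability concentration between 20 and 30 µM; inactive = half-viability concentration of 30 µM or more.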

experiment: qHTS for Inducers of the Endoplasmic Reticulum Stress Response (ERSR) in Human Glioma: Hit Validation in Cytotoxic Counterscreen; conditions: U87-MG glioma viability, CellTiter-Glo ATP luminescence, 72 h
Excerpt: Primary protein unfolding takes place for many diseases, including diabetes and hypoxia, , and triggers a reaction in the cells called ER stress response (ERSR). ). ERSR is designed as a repair mechanism, but ultimately leads to cell death via apoptosis if conditions triggering protein unfolding persist (1). The molecular clue to ERSR activation is the enhancement of the expression of key molecular chaperones, including the glucose regulated protein (GRP) 78. GRP78 is the main sensor for protein folding and the main actuator of the ERSR. In a collaboration between the Southern Research Institute and the NIH Chemical Genomics Center, a cell based screen was developed that reliably uses GRP78 as a sensor to identify small molecules as inducers of ERSR. In resting conditions, GRP78 binds proteins and acts as a natural repressor. Once unfolded proteins are present in the ER, GRP78 releases some of the repressors and binds to the unfolded proteins. The release of the repressors executes the ERSR program. Using a human glioma cell line in a miniaturized, luminescent format, a high-throughput screen was developed to identify actuators of the ERSR. This assay validates the hits identified in the primary screen in this cytotoxic counterscreen. Activity is undesirable in this assay. NIH Chemical Genomics Center [NCGC] NIH Molecular Libraries Probe Centers Network [MLPCN] MLPCN Grant: DA031669 Assay Submitter (PI): Maurizio Grimaldi, Southern Research Institute (1) Soboloff, J. and S. A. Berger (2002). "Sustained ER Ca2+ depletion suppresses protein synthesis and induces activation-enhanced cell death in mast cells." J Biol Chem 277(16): 13812-20.
Wild type U87-MG are dispensed at density 1000 cells/well into Greiner white solid bottom 1536-well assay plates. […] The plates are incubated at room temperature for 10 minutes and read in a ViewLux high-throughput CCD imager (PerkinElmer), wherein end-point measurements of luminescence through the quantitation of the ATP content, an indicator of metabolically active cells, are acquired.

| Compound | outcome |
| --- | --- |
| CC(=O)N1CCOc2cc(S(=O)(=O)Nc3c(C)cccc3C(C)C)c(Cl)cc21 | inactive |
| Cc1ccc(-c2cc(NC(=O)C(C)Oc3ccc(C)c(C)c3)on2)cc1 (stereo not drawn) | inactive |
| CC(C)Cc1nn2c(=O)cc(COC(=O)CNC(=O)c3ccc(C(C)(C)C)cc3)nc2s1 | inactive |
